This is a sample that favours compounds with a hit; in the whole collection about 4.8% have one here.
ATXN2 expr inh: Primary qHTS for Inhibitors of ATXN expression; Potency, µM (titrated, usually from 57 µM), hits mostly inhibitors; 0.72% of 360,000 active; HEK-293 ATXN2-luciferase reporter, luminescence, 24 h; note: nearly all actives have a fitted effect of over 55% in size
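ATXN2-luciferase reporter cells (luciferase flanked by upstream and downstream ATXN2 gene portions) were treated 24 h at 37 °C with compounds at up to 57 uM. SteadyGlo luminescence gave expression; GF-AFC fluorescence gave viability.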
IL1B secr inh: qHTS for Inhibitors of Inflammasome Signaling: IL-1-beta AlphaLISA Primary Screen | AID 743279, 2014 | activity change, % at 57.5 µM | 4.7% of 360,000 active | THP-1 LPS/ATP IL-1B secretion, AlphaLISA, 16 h; active compounds read low; in the data active = activity change below about -50%; inconclusive = mostly about -30% to -49%
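THP-1 cells pretreated 1 hr with compounds (up to 57.5 uM final), then stimulated with LPS (250 ng/mL final) plus ATP (1.25 mM final); secreted IL-1B measured by AlphaLISA after 16 hr, decreased signal indicating inhibition.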
USP2a inh: qHTS Assay for Inhibitors of Ubiquitin-specific Protease USP2a Using CHOP2 as the Reporter | Ubiquitin carboxyl-terminal hydrolase 2 (Homo sapiens), O75604 | USP2 core, Ub-CHOP2 coupled fluorogenic reporter, 485/531 | Potency, µM (top dose mostly 38.3 µM), most hits filed as inhibitors | 0.01% of 330,000 active | AID 463254, 2010
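USP2 core (10nM final) preincubated 30min RT with compound in 20mM Tris-HCl pH 8.0, 2mM CaCl2, 2mM beta-mercaptoethanol, 0.05% CHAPS; 25nM Ub-CHOP2 plus 25nM reporter substrate added, fluorescence (Ex485/Em531) read after 60min.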
USP1 inh: Inhibitors of USP1/UAF1: Primary Screen; Ubiquitin carboxyl-terminal hydrolase 1 (Homo sapiens), O94782; recombinant USP1/UAF1, Ub-Rhodamine cleavage fluorescence; Potency, µM (titrated, usually from 57.1 µM), hits mostly inhibitors; 0.23% of 390,000 active; note: nearly all actives have a fitted effect of over 60% in size
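In this screen, compounds sit with the deubiquitinase complex (1nM) for 15 min at room temperature before Ub-Rho is added at 150nM final. Fluorescence rise is then followed for 6 reads every 60 seconds.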
ATXN viability: Viability Counterscreen for Primary qHTS for Inhibitors of ATXN expression; 0.49% of 400,000 active; S2 cells (HEK-293 line with an ATXN2-luciferase reporter) viability, CellTiter-Fluor protease fluorescence, 24 h; Potency, µM (doses to about 56.7 µM), usual class: cytotoxic; note: nearly all actives have a fitted effect of over 40% in size
Hits are given with their value; i = inactive; ? = inconclusive; nt = no result given; [ ] = another dose, or the depositor's remark. Unless noted, calls come from the whole dose curve; as a rule, active = well fitted curve in the direction sought with a large enough effect; inconclusive = small, poorly fitted or top-dose-only effect, or another doubt; inactive = no such curve, though single readings can be large; an effect the other way counts as inactive or inconclusive.

SMILES	ATXN2 expr inh	IL1B secr inh	USP2a inh	USP1 inh	ATXN viability
COC(=O)C1=C(C)N(Cc2ccccc2)C(=NCc2ccc(OC)cc2)N[C@H]1c1ccccc1	?	-51.8	i	i	?
CCN1CCOC(=O)C1CC(=O)Nc1cc(C)cc(C)c1 (centres undefined)	i	nt	nt	i	i
CC(C)C1Cc2c(sc3ncnc(NN)c23)CO1 (centres undefined)	i	i	i	i	nt
COC(=O)C1=C(C)N(Cc2ccccc2)C(=NCc2cccc(C(F)(F)F)c2)N[C@H]1c1cccc(C(F)(F)F)c1	28.2µM	-101.3	i	i	17.8µM
Cc1ccc2[nH]c3c(c2c1)CN(C(=O)CC1(c2ccccc2)CC(=O)N(Cc2cccnc2)C1=O)CC3 (centres undefined)	nt	nt	nt	nt	i
Cc1ccc2nc(SCC(=O)OCc3ccccc3)nc(=O)n2c1	i	-55.9	i	i	i
COc1ccc(NC(=O)c2cccc(-n3c(C)ccc3C)c2)c(OC)c1	i	-61	i	i	?
CCN(CC)CCOC(=O)c1c(C)oc2ccc(OC)cc12	i	-85.6	i	i	i
CC(C)(C)OC(=O)N/N=C/c1cccn1-c1ccc([N+](=O)[O-])cc1	i	i	i	i	i
CC1CCN(CCCCOc2ccccc2-c2ccccc2)CC1	i	-104	i	i	?
COc1ccccc1S(=O)(=O)N[C@@H]1CC[C@@H](CCn2cc(C3CC3)nn2)O[C@@H]1CO	nt	i	nt	nt	nt
CC(=O)n1c2ccccc2c2ccccc21	i	i	i	i	i
CC1CCCCC1NC(=S)Nc1ccc(SC(F)F)cc1 (centres undefined)	?	-80.2	i	i	?
Cc1cc(N2CCCC2=O)cc(C)c1S(=O)(=O)NCCOc1ccc(C(C)(C)C)cc1	i	-54	i	i	i
NC(=S)N=Nc1c(O)n(CCCl)c2ccc(Br)cc12	?	-101	i	i	?
CCCC(=O)N1CCN(c2nnc(-c3ccccc3)c3ccccc23)CC1	i	-51.3	i	i	i
CC1(C)CC(=O)C=C(c2ccc(COC(=O)Cc3ccccc3)cc2)C1=O	i	i	nt	i	i
CCCCN1C(=O)N(c2ccccc2Cl)C(C)(O)CC1(C)C (centres undefined)	nt	i	i	i	i
CCN(CC)S(=O)(=O)c1ccc(NC(=O)c2cccs2)cc1	i[11.3 µM]	-52	i	i	i
Cc1[nH]c(-c2ccc(F)cc2)cc1C(=O)N1CCN(c2ccccc2)CC1	?	-56	i	i	i
CCCCOc1ccc(C(=O)N/N=C/c2ccc(OCCN3CCCCC3)c(OC)c2)cc1	?	-80	i	i	?
CCOC(=O)N1CCN(c2nnc(-c3ccc(C)cc3)c3ccccc23)CC1	?	-67.1	i	i	?
CCC(CC)C(=O)Nc1nnc(S(=O)(=O)N2c3ccccc3CC2C)s1 (centres undefined)	i	i	i	i	i
CC(=O)Oc1cccc(N2C(=O)c3cccc4c([N+](=O)[O-])ccc(c34)C2=O)c1	nt	-94.6	i	i	?
Nc1ccccc1C=C1Cc2ccccc2C1=O	i	i	nt	i	i
Cc1c(C#N)c(N)nc(Cl)c1C#N	?	-168	i	?	?
COc1ccccc1C(=O)Nc1nnc(-c2ccc3c(c2)CCCC3)o1	i	-63	i	i	i
COc1ccc(Br)cc1C(=O)Nc1ccccc1N1CCN(C(=O)c2ccccc2)CC1	?	-63	i	i	i
Nc1[nH]n2c(=O)cc(-c3ccccc3)nc2c1N=Nc1ccccc1	?	i	i	?	32µM
CCc1nn(CC(=O)NCc2ccc(OC)c(OC)c2)c(=O)c2cc3sc(C)cc3n12	nt	nt	nt	i	nt

Compound activity: PubChem BioAssay, National Center for Advancing Translational Sciences (NCATS)
